A selection: hits, their analogues and other compounds. The true share with any hit is near 2.8%.
IP6K1 inhibitor – Primary qHTS assay for small molecule inhibitors of Inositol hexaphosphate kinase 1 (IP6K1); Inositol hexakisphosphate kinase 1 (Homo sapiens), Q92551; IP6K1 kinase, ADP-Glo luminescence, 2 h; active compounds read low; hit rate 0.81% among 140,000; AID 1645851, 2021; activity change, % (series mostly up to about 58 µM); in the data active = activity change below about -25%; note: % is set by controls: 0 for no effect and ±100 for the full control effect
Target sequence (Q92551 whole entry, looked up): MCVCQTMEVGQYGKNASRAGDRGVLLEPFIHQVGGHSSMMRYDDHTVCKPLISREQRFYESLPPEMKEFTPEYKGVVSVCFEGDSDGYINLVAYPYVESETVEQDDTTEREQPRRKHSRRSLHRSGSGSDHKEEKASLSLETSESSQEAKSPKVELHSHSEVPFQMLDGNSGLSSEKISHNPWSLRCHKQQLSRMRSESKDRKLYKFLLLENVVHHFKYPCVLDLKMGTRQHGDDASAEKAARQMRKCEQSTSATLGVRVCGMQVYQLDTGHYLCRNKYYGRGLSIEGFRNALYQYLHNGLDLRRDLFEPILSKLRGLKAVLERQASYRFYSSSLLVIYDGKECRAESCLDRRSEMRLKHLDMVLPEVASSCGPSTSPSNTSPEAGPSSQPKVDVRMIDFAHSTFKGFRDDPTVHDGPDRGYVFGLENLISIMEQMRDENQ
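ADP-Glo luminescence measures ADP made by human IP6K1 during a 2 h RT reaction with ATP/IP6 (mix at 1.3 mM/130 uM); top library doses 57.5 and 19.1 uM final.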
KDM5B inh – Primary screen for KDM5B Histone Demethylases FDH-coupled qHTS. AID 1347165, 2019. Lysine-specific demethylase 5B (Homo sapiens), Q9UGL1. Potency, µM (top dose mostly 57.7 µM), hits mostly inhibitors. KDM5B demethylase, FDH-coupled NADH fluorescence (FDH is formaldehyde dehydrogenase). hit rate 2.6% among 220,000; active = well fitted inhibition curve with a large enough effect; inconclusive = small, poorly fitted or top-dose-only effect; inactive = no such curve, though single readings can be large or run the other way; note: potency is the fitted concentration of half-maximal effect; 0% is about no effect; nearly all actives have a fitted effect of over 70% in size
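qHTS format, multiple compound concentrations. Buffer 50 mM HEPES pH 7.5/0.01% Tween-20; 200 nM KDM5BΔAP final; 10 min compound preincubation; substrate-mix levels 12.5 µM peptide, 25 µM α-KG, 0.25 mM NAD⁺; 30 min RT; ΔRFU.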
Active calls of the source: *; i = inactive; ? = inconclusive; nt = no result shown.

SMILES	IP6K1 inhibitor	KDM5B inh
CC(=O)Nc1ccc2oc(-c3ccc(C(C)C)cc3)cc(=O)c2c1	nt	i
CC(C)CNC(=O)NC(NC(=O)C1CCCCC1)(C(F)(F)F)C(F)(F)F	nt	i
O=C1/C(=C/c2ccc(Br)cc2F)Cc2ccccc21	nt	i
Cc1ccc(Nc2ccnc(N3CCC(C(=O)NC4CCCC4)CC3)n2)cc1	5.0	nt
Cn1ncc2c(C(=O)N3CCC(Cc4ccccc4)CC3)cc(-c3ccccc3F)nc21	18.8	nt
CC(C)N(Cc1ccccc1)Cc1nnc2cc(-c3nc(-c4ccccc4)no3)ccn12	10.4	28.2µM*
Cc1ccc(C#N)c(N2CC[C@@H](c3ccc4c(c3)OCO4)[C@H](O)C2)n1	5.7	28.2µM*
Cc1ccc(-c2ccccc2CN2CCC(C(=O)N3CCC(c4ccccc4)CC3)CC2)cc1Cl	-7.1	nt
O=C(C1CCN(S(=O)(=O)N2CCOCC2)CC1)N1CCc2nc3cc[nH]n3c(=O)c2C1	0.0	31.6µM*
CC(NC(=O)c1ccc2c(c1)NC(=O)CS2)c1ccc2c(c1)OCCO2 (centres undefined)	nt	i
COCCN1CC(C(=O)N2CCC(O)(c3ccc(F)cc3)CC2)CCC1=O (centres undefined)	-5.4	i
COc1cccc(NC(=O)Cn2c(C)ccc(NC(=O)Nc3ccc(C)cc3)c2=O)c1	-5.8	28.2µM*
CN(C)C[C@@H]1CN(c2ncccn2)C[C@H]1NC(=O)c1cccc(C#N)c1	-1.1	?
CC(O)CNC(=O)Nc1sc2c(c1C#N)CC(C)(C)OC2 (centres undefined)	nt	i
CN(Cc1cccnc1)C(=O)CCC[C@@H]1[C@H]2CCCN3CCC[C@@H](CN1Cc1cccnc1)[C@@H]23	5.2	22.4µM*
CCCN1CCN(C(=O)Cn2c(C)ccc(NC(=O)Nc3ccccc3)c2=O)CC1	1.6	25.1µM*
c1cc(-c2cc3c(ccn3Cc3ccncc3)c(N3CCOCC3)n2)cc(N2CCOCC2)c1	4.3	20µM*
CN(C)C[C@@H]1CN(c2ncccn2)C[C@H]1NC(=O)c1ccccc1F	7.2	28.2µM*
O=C(NCc1cccs1)c1cc(Br)cn2ccnc12	0.6	39.8µM*
O=C(Nc1ccccc1)N1CCC(Oc2ccccc2-c2nc(-c3ccccc3)no2)C1 (centres undefined)	-8.4	31.6µM*
C[S+](=O)([O-])N1CCC(Cn2ccc3c(N4CCOCC4)nc(-c4cccc5[nH]ccc45)cc32)CC1	-7.7	i
CC(Sc1nnc(N2CCCC2)n1-c1cccc(Cl)c1)c1nc(-c2ccco2)no1 (centres undefined)	nt	i
CC(=O)C1=CCC2C3CC=C4CC(O)CCC4(C)C3CCC12C (centres undefined)	nt	i
COc1ccc(N2CCCCS2(=O)=O)cc1S(=O)(=O)NCc1ccco1	nt	i
O=C(Nc1cccc(Cl)c1)c1ccc2nnc(-c3ccc(Cl)cc3)n2c1	-2.8	nt
SMILES	IP6K1 inhibitor	KDM5B inh
OCC1CN(c2ncccn2)CC12CCN(Cc1ccco1)CC2 (centres undefined)	16.2	28.2µM*
CCC(=O)Nc1ccc2nc(SCc3ccc(F)cc3)sc2c1	nt	i
CN(C)C(=O)c1c[nH]c2cccnc12	1.2	126µM*
Cn1cccc1-c1noc(C2CCN(Cc3noc(-c4ccccc4)n3)C2)n1 (centres undefined)	18.2	nt
Cc1cccc(OCC(=O)NC(C)C(=O)N2CCN(c3ccccn3)CC2)c1 (centres undefined)	19.1	35.5µM*
COc1cccc(NC(=O)c2cnc3c(c2)N(C(=O)Cc2cn(C)c4ccccc24)CCC3)c1	13.2	?
COc1ccc(C(=O)NCc2nnc3cc(-c4nc(C)no4)ccn23)cc1F	22.5	7.94µM*
COC(=O)c1c(NC(C)=O)c2cc(NC(C)CC(C)(C)O)cnc2n1CCC(C)C (centres undefined)	0.5	20µM*
COc1ccc(OCC2CN(Cc3ccc4c(c3)OCO4)[S+](=O)([O-])c3cccnc3O2)cc1 (centres undefined)	8.5	nt
CC(C)NC(=O)c1ccc(-c2nnc3ccc(NC(=O)C4CCC4)cn23)cc1	-5.3	25.1µM*
Cc1cccc(-c2nc3cc(NC(=O)c4ccccc4F)ccc3o2)c1	nt	i
CN(C)c1ccc(C(=O)NC2CCCN(c3cc(-c4ccc(F)cc4)[nH]n3)C2)cc1 (centres undefined)	2.9	?
C/C(=N\NC(N)=O)c1ccc(Br)cc1	nt	i
Cc1nc(-c2ccccc2OC2CN(C(=O)c3cccc4[nH]ccc34)C2)no1	-1.7	28.2µM*
CCOC(=O)/C(C#N)=C/c1ccc(-c2ccccc2)o1	-10.9	?
CSC1=N/C(=C\c2cccc(Cl)c2Cl)C(=O)S1	nt	i
COc1cccc(C2CNC(=O)c3nc(Cn4nc(C)c(C)c4C)[nH]c3C2)c1 (centres undefined)	-2.3	i
CN1CCC2(C1)CN(CC1CC1)c1ccc(C(=O)NCCOc3ccccc3)cc12 (centres undefined)	2.6	?
O=C(Nc1ccc(F)cc1)c1c[nH]c2cccnc12	14.7	i
COC(=O)c1c(SCC(=O)Nc2ccc(Cl)cc2F)nc(=O)[nH]c1C	nt	i
O=C(Cc1c[nH]c2ncc(-c3cn[nH]c3)cc12)NCc1cccnc1	-16.1	?
Cn1ncc2c(C(=O)NCc3cccs3)cc(-c3ccccc3)nc21	-4.1	nt
COC(=O)c1sc2ccccc2c1S(=O)(=O)N1CCN(c2cc(Cl)ccc2C)CC1	nt	i
Cc1cc(C(=O)COc2cccc(C#N)c2)c(C)n1CCC(C)C	nt	i
Cn1c(=O)c2ccnn2c2ccc(C(=O)NCC3CCN(Cc4cccc(F)c4)CC3)cc21	6.9	28.2µM*
SMILES	IP6K1 inhibitor	KDM5B inh
Cc1ccc(NC(=O)Nc2ccc(C)n(CC(=O)Nc3ccccc3)c2=O)cc1	-0.7	?
CN(C)CC(=O)N1Cc2ccccc2CC2(CCCN(CC3CCNCC3)C2)C1 (centres undefined)	11.8	?
CC(=O)N1CCCC2(C1)CN(C)c1ccc(C(=O)NCCOc3ccccc3)cc12 (centres undefined)	-1.7	31.6µM*
Cc1ccc(NC(=S)NNC(=O)Nc2ccc(Cl)cc2)cc1	nt	i
COC(=O)N1CCc2nc(-c3ccc(OC)cc3)nc(-c3ccccc3)c2C1	-12.2	i
O=C(CCC1CCCC1)N1CC[C@@H]2COCCN(Cc3ccncc3)[C@@H]2C1	9.7	nt
COc1ccc(CCC(=O)N2CCC(Cc3n[nH]c(C)n3)CC2)cc1	-6.3	nt
CN(C)c1ccc(C(=O)NC2CCN(c3cc(-c4ccccc4)[nH]n3)C2)cc1 (centres undefined)	2.8	14.1µM*
COc1ccc(C(=O)N2CCC(C(=O)N3CCC4(CC3)CC(=O)Nc3ccccc3O4)C2)cc1 (centres undefined)	0.4	nt
COc1ccc2cc(C3CN(Cc4nc(C(N)=O)no4)CCO3)ccc2c1 (centres undefined)	-5.6	17.8µM*
CCNc1c(NC(=O)Nc2cc(Cl)ccc2C)c(=O)oc2ccccc12	nt	i
C=CCNC(=O)c1ccccc1NC(=O)C1CCC1	nt	i
Cc1ccc(-c2cc(C(=O)N3CCN(c4ccccc4)CC3)c3cnn(C)c3n2)cc1	-4.1	nt
CN(c1cc(=O)c2ccnc(-c3ccc([S+](C)(=O)[O-])cc3)c2o1)C1CCOCC1	-5.4	35.5µM*
Cc1ccsc1CN1CCC2(CCC2N2CCOCC2)CC1 (centres undefined)	5.6	nt
